# Assay results reported in PubChem BioAssay (NCI).
# About 83,000 compounds went through this panel and 20% of them were active in at least one assay; those are over-represented in the sample as a whole.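 Treatment: one concentration, 48 hours, 96-well format. Scoring: percent growth, with anything below 10 considered active.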 A number with no mark means an inactive call. Calls of active or inactive are those of the source.
# What was measured:
# Test in all cases: NCI-60 one-dose screen, 48 h (100 = growth as untreated, 0 = no growth, -100 = all killed)
# SK-MEL-2 melanoma = details: 10 µM unless noted
# EKVX NSCLC = details: 10 µM unless noted
# SN12C renal = details: 10 µM unless noted
# UO-31 renal = details: 10 µM unless noted
# TK-10 renal = details: 10 µM unless noted
# ACHN renal = details: 10 µM unless noted
# CAKI-1 renal = details: 10 µM
# A498 renal = details: 10 µM unless noted
# CCRF-CEM leukemia = details: 10 µM unless noted
# MOLT-4 leukemia = details: 10 µM unless noted
# SR leukemia = details: 10 µM unless noted
# RPMI-8226 leukemia = details: 10 µM unless noted
# OVCAR-8 ovarian = details: 10 µM unless noted
# OVCAR-5 ovarian = details: 10 µM unless noted
# OVCAR-4 ovarian = details: 10 µM unless noted
# SK-OV-3 ovarian = details: 10 µM unless noted
# IGROV1 ovarian = details: 10 µM unless noted
# OVCAR-3 ovarian = details: 10 µM unless noted
# HS 578T breast = details: 10 µM unless noted
# NCI/ADR-RES ovarian = details: 10 µM unless noted
Structure (SMILES),growth (SK-MEL-2 melanoma),growth (EKVX NSCLC),growth (SN12C renal),growth (UO-31 renal),growth (TK-10 renal) [%],growth (ACHN renal) [%],growth (CAKI-1 renal),growth (A498 renal),growth (CCRF-CEM leukemia),growth (MOLT-4 leukemia),growth (SR leukemia),growth (RPMI-8226 leukemia),growth (OVCAR-8 ovarian),growth (OVCAR-5 ovarian) [%],growth (OVCAR-4 ovarian),growth (SK-OV-3 ovarian),growth (IGROV1 ovarian),growth (OVCAR-3 ovarian),growth (HS 578T breast),growth (NCI/ADR-RES ovarian) [%]
Cc1cc2nc(C(Cl)Cl)nc(-c3ccco3)n2n1,103%,63.8%,93.7%,90.7%,89.5,22,51.2%,51.7%,98.2%,74.3%,86.8%,44.3%,80.5%,75.8,79.5%,93.3%,91.1%,22.4%,94%,62.6
C#CCOc1ccc(/C=N/Nc2nc(-c3cc4cc(Br)cc(Br)c4oc3=O)cs2)cc1,109%,92.2%,92.1%,88.5%,142,98.8,88.1%,85.4%,94.4%,62.8%,71%,97.1%,100%,102,83.1%,104%,98.9%,–,91.3%,94.9
C#C[C@]1(O)CC[C@H]2[C@@H]3CC=C4c5sc(Nc6cccc(C)n6)nc5CC[C@]4(C)[C@H]3CC[C@@]21C,-9.35% (active),8.96% (active),56.4%,-15.4% (active),77.2,33.1,2.65% (active),-29.2% (active),2.04% (active),-25.2% (active),-25% (active),-33.2% (active),39%,56.4,56.6%,-7.51% (active),45.5%,–,-15.8% (active),38.5
Cc1ccc(-n2cc(/C=C/C(=O)c3ccc(S(C)(=O)=O)cc3)c(-c3ccc(S(C)(=O)=O)cc3)n2)cc1,107%,93.2%,89.7%,85.5%,127,93.3,89.2%,84.6%,77.5%,71.9%,44%,92.3%,97.5%,98.3,109%,105%,69.2%,75.9%,103%,64
O=[N+]([O-])c1ccc(-c2nnc(SCc3ccc(O)c4ncccc34)o2)cc1,25%,27.3%,17.1%,7.09% (active),29.2,12.6,22.9%,27.7%,19.2%,25.1%,45%,15%,22%,49,17.3%,11.1%,31.7%,8.31% (active),2.14% (active),25.3
COc1cc(/C=C/C(=O)c2ccc(NC(=O)CSc3nnc(-c4ccc5nc(-c6ccccc6)[nH]c5c4)o3)cc2)cc(OC)c1OC,105%,99%,90.8%,89.4%,137,101,105%,84.4%,37.5%,65%,36.8%,30.7%,97.1%,102,99.5%,116%,97.2%,72.1%,85.5%,100
COc1cc(/C=N/n2cnc3oc(-c4ccccc4)cc3c2=N)cc(CN2CCCC2)c1O,113%,97%,-78.8% (active),9.45% (active),114,75.9,62.7%,85.7%,-2.49% (active),6.5% (active),27.4%,-42.2% (active),-22.2% (active),99,-49.7% (active),93.9%,-62.8% (active),104%,63.6%,16.6
COc1ccc(/C=N/Nc2nc(Nc3ccccc3)nc(Nc3ccc(S(N)(=O)=O)cc3)n2)cc1,68.9%,88.5%,80.2%,77.9%,107,75.2,76%,61.7%,45.9%,44.5%,48.5%,47.7%,67.6%,85.6,66.2%,105%,58.7%,–,58.3%,96.3
O=C(NCCCNc1cc(-c2cn(-c3ccccc3)nc2-c2cccc(O)c2)ccn1)Nc1cccc(C(F)(F)F)c1,58.1%,45.7%,56.5%,23.8%,88.3,47.6,36.9%,18.3%,29.2%,11.6%,30.2%,4.35% (active),56.1%,56,38.9%,57.5%,44.2%,49.6%,7.27% (active),48.1
O=C1c2c(c3c4cc(Br)ccc4[nH]c3c3ccc4ccccc4c23)C(=O)N1CCN1CCNCC1,113%,85.9%,84.8%,58.7%,148,69.6,66.1%,97.1%,3.91% (active),4.47% (active),-14.3% (active),-9.87% (active),57.3%,113,103%,93.6%,68.5%,–,115%,69.5
O=C(CCCCCCN1CC(=O)N2[C@@H](c3ccc(Cl)c(F)c3)c3[nH]c4ccccc4c3C[C@H]2C1=O)NO,104%,87.9%,83.8%,75.3%,107,92.1,70.8%,106%,41.2%,45.3%,45.1%,59.1%,66.5%,87.6,84.3%,81.8%,64.5%,83.6%,98.4%,101
COc1ccc(/C=N\NC(=O)c2ccc3nc(-c4ccc(Br)cc4)[nH]c3c2)cc1,96.9%,39.6%,17.1%,75.9%,51.6,35.1,35%,82%,53.2%,61.9%,11.8%,42.1%,13.6%,79.2,12.5%,62.8%,20%,–,14.8%,75.2
O=C1[C@H]2Cc3c([nH]c4ccccc34)[C@H](c3ccc(Cl)cc3)N2C(=O)CN1C1CCN(Cc2c(Cl)cccc2Cl)CC1,106%,74.5%,59.9%,48.4%,101,72.9,41.9%,101%,53.4%,44%,22.2%,50.3%,84.5%,89.2,69.9%,98.5%,39%,76.8%,75.6%,77.6
Oc1ccc(CSc2nnc(-c3ccncc3)o2)c2cccnc12,8.88% (active),47.6%,7.4% (active),12.4%,34.6,40.5,7.09% (active),9.33% (active),26%,25.7%,50.4%,5.35% (active),15.8%,35.7,19.7%,4.05% (active),22.4%,19.8%,5.36% (active),58.4
O=[N+]([O-])c1ccc(-c2nnc(SCc3ccc(O)c4ncccc34)n2-c2ccccc2)cc1,13.8%,40.5%,9.69% (active),7.34% (active),79.3,29.3,30.1%,70.8%,21%,43.2%,40.6%,17.8%,17.9%,73.9,50.6%,30.6%,30.6%,30.5%,5.1% (active),69
